Experiment [1] relates to Zika virus NS2B-NS3 protease. Kind of experiment: Primary screen GU AMC qHTS for Zika virus inhibitors (AID 1347154). Note: nearly all actives have a fitted effect of over 70% in size. A digest of the protocol:
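Unlinked Zika NS2B hydrophilic domain–NS3 protease complex at 25 nM in 10 mM Tris-HCl pH 8.0, 0.01% Tween 20, with an AMC peptide substrate. Fluorescence change (340/450 nm) over 15 min at room temperature, normalized to controls, fitted to 4-parameter Hill.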

For experiment [2], the target named is Lysine-specific demethylase 5B (Homo sapiens) (UniProt Q9UGL1). Kind of experiment: Optimization screen for KDM5B Histone Demethylases FDH coupled qHTS against the LOPAC library (AID 1347166). A digest of the protocol: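 KDM5BDeltaAP (200nM final) in 50mM HEPES pH 7.5, 0.01% Tween-20 was preincubated with compound for 10 min at room temperature. A substrate mix of 12.5uM H3K4Me3, 25uM a-ketoglutarate, ascorbate, Fe2+, NAD+ and formaldehyde dehydrogenase was then added. NADH fluorescence (340/450 nm) was read initially and after 30 min.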
Chain of Lysine-specific demethylase 5B (Homo sapiens) (Q9UGL1 whole entry, looked up): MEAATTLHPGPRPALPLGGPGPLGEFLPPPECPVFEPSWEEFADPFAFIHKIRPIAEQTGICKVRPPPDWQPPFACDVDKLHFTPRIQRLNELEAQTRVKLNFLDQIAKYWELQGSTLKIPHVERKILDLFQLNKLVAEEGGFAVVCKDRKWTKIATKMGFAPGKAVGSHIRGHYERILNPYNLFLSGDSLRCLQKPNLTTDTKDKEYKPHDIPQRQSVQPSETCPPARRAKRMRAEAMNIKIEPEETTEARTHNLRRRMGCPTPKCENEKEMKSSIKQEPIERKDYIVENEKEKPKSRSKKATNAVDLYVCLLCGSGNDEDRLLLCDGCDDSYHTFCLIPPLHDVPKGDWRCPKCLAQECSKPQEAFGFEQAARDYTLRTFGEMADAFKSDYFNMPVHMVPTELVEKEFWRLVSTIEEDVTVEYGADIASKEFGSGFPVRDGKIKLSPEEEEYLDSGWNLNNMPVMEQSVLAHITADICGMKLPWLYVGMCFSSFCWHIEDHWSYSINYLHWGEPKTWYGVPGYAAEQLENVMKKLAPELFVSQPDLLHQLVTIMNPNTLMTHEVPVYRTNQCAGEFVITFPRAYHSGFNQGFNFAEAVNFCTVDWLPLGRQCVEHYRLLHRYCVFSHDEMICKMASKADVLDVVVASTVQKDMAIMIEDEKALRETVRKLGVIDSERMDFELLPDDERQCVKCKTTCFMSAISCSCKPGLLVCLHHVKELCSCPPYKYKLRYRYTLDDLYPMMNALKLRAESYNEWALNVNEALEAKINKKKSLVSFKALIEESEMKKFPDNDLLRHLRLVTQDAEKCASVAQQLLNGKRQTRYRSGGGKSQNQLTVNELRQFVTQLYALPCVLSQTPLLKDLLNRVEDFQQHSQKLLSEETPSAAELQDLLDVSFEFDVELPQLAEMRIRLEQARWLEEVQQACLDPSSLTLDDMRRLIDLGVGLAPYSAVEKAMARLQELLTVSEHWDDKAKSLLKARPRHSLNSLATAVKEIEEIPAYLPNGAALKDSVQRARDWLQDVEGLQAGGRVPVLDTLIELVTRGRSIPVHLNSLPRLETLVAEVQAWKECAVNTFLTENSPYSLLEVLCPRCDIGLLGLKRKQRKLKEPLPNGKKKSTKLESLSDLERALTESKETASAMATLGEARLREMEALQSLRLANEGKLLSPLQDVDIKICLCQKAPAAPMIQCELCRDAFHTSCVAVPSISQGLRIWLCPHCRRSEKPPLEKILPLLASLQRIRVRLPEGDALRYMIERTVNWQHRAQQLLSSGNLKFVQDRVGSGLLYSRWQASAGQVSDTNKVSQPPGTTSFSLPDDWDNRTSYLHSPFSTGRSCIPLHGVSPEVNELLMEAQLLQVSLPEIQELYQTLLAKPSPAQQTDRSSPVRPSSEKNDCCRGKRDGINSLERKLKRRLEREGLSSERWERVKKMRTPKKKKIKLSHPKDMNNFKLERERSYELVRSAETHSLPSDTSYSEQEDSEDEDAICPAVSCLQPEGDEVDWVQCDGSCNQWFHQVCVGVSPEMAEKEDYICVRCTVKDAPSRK
(In general: Quantitative high-throughput screening tests each substance at several concentrations.)

Experiment [3] in a line: qHTS to identify inhibitors of the type 1 interferon - major histocompatibility complex class I in skeletal muscle: primary screen against the NCATS LOPAC collection (AID 1347405).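 Note: human myoblasts with HiBiT tag on endogenous HLA-B stimulated by IFN-beta; lytic HiBiT luminescence reporting HLA-B protein level.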 Note: potency is the fitted concentration of half-maximal effect. The procedure, abridged:
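First, engineered myoblasts carrying HLA-B-HiBiT were seeded in medium lacking dexamethasone with 4 ng/ml IFN-beta. After 1 hr, compounds were pinned in (top 46 uM final, 7 points). After 24 hrs at 37 C, luminescence was measured following 10 min lysis.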

Experiment [4] can be described thus: qHTS to identify inhibitors of the type 1 interferon - major histocompatibility complex class I in skeletal muscle: primary screen against the NCATS Pharmaceutical Collection (AID 1347407).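 Note: luminescence of HiBiT knocked into endogenous HLA-B as interferon-induced MHC class I level.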 Note: potency is the fitted concentration of half-maximal effect. The procedure, abridged:
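Compounds […] were added to CRISPR-engineered HLA-B-HiBiT C25cl48 human myoblasts with 4.0 ng/ml IFN-beta. After 24 hrs at 37 C, cells were lysed and HiBiT luminescence measured.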

A short description of experiment [5]: qHTS for inhibitors of adenylyl cyclases using a fission yeast platform: a pilot screen against the NCATS LOPAC library (AID 1347410). The procedure, abridged: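 GFP from fbp1-GFP reporter, read by Acumen laser cytometry, indicates AC inhibition in fission yeast expressing AC9, GNAS and PDE4D2. Cells grown 18 h in the dark at 30C with compounds, final up to 57 uM.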

For experiment [6], the target named is Protein phosphatase 1D (Homo sapiens) (UniProt O15297). In words: RapidFire Mass Spectrometry qHTS Assay for Modulators of WT P53-Induced Phosphatase 1 (WIP1) (AID 1347424). Note: series mostly up to about 63 µM. A digest of the protocol:
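RapidFire MS readout of dephosphorylated VEPPL-S-QETFS product, with 1 uM isotope-labelled peptide standard. Reaction: 10 nM WIP1, 2 uM phosphopeptide substrate, 5 min, room temperature, after 1 h compound preincubation; stopped with 0.5% formic acid.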

The target is the same in experiment [7]. In words: Rhodamine-PBP qHTS Assay for Modulators of WT P53-Induced Phosphatase 1 (WIP1) (AID 1347425). A digest of the protocol: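 5 nM WIP1 + 10 uM Rh-PBP, 50 mM Tris pH 7.5, 30 mM MgCl2, 1 mM TCEP, 0.1 mM EGTA, BSA; cpds pinned, 1 hr RT; + 10 uM phosphopeptide; fluorescence 1-min reads x 11 min; delta = f1 - f0.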
Experiment [8] can be described thus: Validation qHTS assay for inhibitors of Activation Induced Cytidine Deaminase (AID): UDG Counterscreen signal (AID 1347427). The procedure, abridged:
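Fluorescence at 560 nm excitation, 665 nm emission reports UDG signal after 250 mM NaOH (2x) addition and 30 min. Enzymes (AID 1 uM, UDG 2 U/mL, at 4/3x) preincubated 10 min with compound, then 4 h with 4x 250 nM DJC20/DJC23 substrate at room temperature.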

The target of experiment [9] is Single-stranded DNA cytosine deaminase (Homo sapiens) (UniProt Q9GZX7). Kind of experiment: Validation qHTS assay for inhibitors of Activation Induced Cytidine Deaminase (AID): AID signal (AID 1347429). Note: potency is the fitted concentration of half-maximal effect. A digest of the protocol:
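Steps: dispense AID with UDG; pin-transfer compound up to 114 uM final; add DJC20/DJC23 substrate and hold 4 hr at room temperature; add NaOH, hold 30 min; read FRET signal (540/590 nm).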

Experiment [10] in a line: Primary qHTS for inhibitors of La Crosse Virus (LACV) - induced cell death in SH-SY5Y cells (AID 1508616).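 Note: top concentration of the series differs between compounds; higher means more rescue of cells from virus-induced death.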 The procedure, abridged:
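SH-SY5Y, 6000 cells/well; cpd via pin tool in DMSO; LACV 0.01 MOI; 6 d 37C 5% CO2; ATPLite, 5 min RT; luminescence normalized to ±virus DMSO controls.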

Experiment [11] can be described thus: qHTS to identify inhibitors of the type 1 interferon - major histocompatibility complex class I in skeletal muscle: primary screen against the NCATS Mechanism Interrogation Plate v5.0 (MIPE) Libary (AID 1347411). Note: nearly all actives have a fitted effect of over 65% in size. Note: potency is the fitted concentration of half-maximal effect. A digest of the protocol:
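Seed engineered human myoblasts (HLA-B HiBit) in medium without dexamethasone containing 4 ng/ml IFN-beta; after 1 hr add compound titrations (top 46 uM final). Incubate 24 hrs at 37 C, lyse 10 min with HiBiT reagent, read luminescence.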

A number with no mark means an inactive call. Records with an inconclusive call do not appear. Active and inactive are the calls of the source. Calls come from the whole dose curve; as a rule, active = well fitted curve in the direction sought with a large enough effect; inconclusive = small, poorly fitted or top-dose-only effect, or another doubt; inactive = no such curve, though single readings can be large; an effect the other way counts as inactive or inconclusive.

Chain of Protein phosphatase 1D (Homo sapiens) (O15297 whole entry, looked up): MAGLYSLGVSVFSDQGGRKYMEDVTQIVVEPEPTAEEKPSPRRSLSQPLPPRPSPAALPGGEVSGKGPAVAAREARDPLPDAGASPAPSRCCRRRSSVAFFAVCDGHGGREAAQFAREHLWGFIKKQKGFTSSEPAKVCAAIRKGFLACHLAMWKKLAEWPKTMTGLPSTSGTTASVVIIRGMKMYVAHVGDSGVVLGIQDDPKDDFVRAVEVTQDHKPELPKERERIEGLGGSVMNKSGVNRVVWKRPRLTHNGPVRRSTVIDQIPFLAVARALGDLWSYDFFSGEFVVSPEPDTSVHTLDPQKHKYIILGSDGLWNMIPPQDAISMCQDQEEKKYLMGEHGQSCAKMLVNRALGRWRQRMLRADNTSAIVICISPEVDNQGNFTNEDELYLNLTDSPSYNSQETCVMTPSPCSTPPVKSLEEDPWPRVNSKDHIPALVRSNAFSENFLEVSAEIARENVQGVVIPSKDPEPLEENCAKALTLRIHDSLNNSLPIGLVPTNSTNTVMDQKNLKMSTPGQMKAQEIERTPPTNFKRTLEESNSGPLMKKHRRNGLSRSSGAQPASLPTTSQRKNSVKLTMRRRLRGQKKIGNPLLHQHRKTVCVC
Chain of Single-stranded DNA cytosine deaminase (Homo sapiens) (Q9GZX7 whole entry, looked up): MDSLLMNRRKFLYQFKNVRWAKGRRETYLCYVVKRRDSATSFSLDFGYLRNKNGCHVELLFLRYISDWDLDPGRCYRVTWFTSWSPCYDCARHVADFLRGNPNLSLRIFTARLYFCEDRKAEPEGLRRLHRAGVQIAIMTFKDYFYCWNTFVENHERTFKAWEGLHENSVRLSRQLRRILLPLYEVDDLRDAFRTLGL

Regarding `CCn1nc(C(=O)O)c(=O)c2cc3c(cc21)OCO3`, the call in [1], in experiment [5], in experiment [7] and in experiment [8] was inactive. The Potency entry in experiment [2], in [3], in experiment [4], in experiment [6], in experiment [9] and in [10] was “inactive” throughout.
`c1cnc(N2CCN(Cc3ccc4c(c3)OCO4)CC2)nc1`: the molecule was called inactive in experiment [1], in [5], in experiment [7] and in experiment [8]. In addition, the Potency entry in experiment [2], in [3], in experiment [4], in experiment [6], in experiment [9] and in experiment [10] was “inactive” each time.
For `C[C@@H](O)[C@H]1C(=O)N2C(C(=O)O)=C(SCCN=CN)C[C@H]12`, the result in experiment [1], in [5], in experiment [7] and in experiment [8] was inactive. The Potency entry in [2], in experiment [3], in [4], in experiment [6], in experiment [9] and in experiment [10] was “inactive” in each case.
`CC(N=C(NC#N)Nc1ccncc1)C(C)(C)C` (configuration not stated): the molecule was classed as inactive in experiment [1], in [5], in experiment [7] and in experiment [8]. For the same molecule, the Potency result in experiment [2], in experiment [3], in experiment [4], in experiment [6], in [9] and in experiment [10] was “inactive” each time.
Turning to `CC(=O)[C@]1(O)Cc2c(O)c3c(c(O)c2[C@@H](O[C@H]2C[C@H](N)[C@H](O)[C@H](C)O2)C1)C(=O)c1ccccc1C3=O`, the outcome in experiment [1], in experiment [5], in experiment [7] and in experiment [8] was inactive. For the same molecule, the Potency entry in [2], in experiment [6] and in [10] was “inactive” each time. Also, the Potency was 1 µM (active) in experiment [3], 5.28 µM (active) in experiment [4], 2.08 µM (active) in [11] and 2 µM (active) in [9].
Regarding `CCCCCCCC/C=C\CCCCCCCC(=O)NCc1ccc(O)c(OC)c1`, the call in experiment [1], in experiment [5], in experiment [7] and in [8] was inactive. The Potency entry in experiment [2], in [3], in experiment [4], in experiment [6], in experiment [9] and in experiment [10] was “inactive” throughout.
For `CN=C(NC#N)NCCSCc1nc[nH]c1C`, the call in [1], in experiment [5], in experiment [7] and in experiment [8] was inactive. The Potency result in [2], in experiment [3], in [4], in experiment [6], in experiment [9] and in experiment [10] was “inactive” in each case.
Turning to `COc1ccc([C@@H]2Sc3ccccc3N(CCN(C)C)C(=O)[C@@H]2OC(C)=O)cc1`, the molecule was classed as inactive in experiment [1], in experiment [5], in [7] and in [8]. For the same molecule, the Potency entry in experiment [2], in experiment [3], in experiment [4], in experiment [11], in [6] and in experiment [9] was “inactive” each time. In experiment [10], the Potency entry is “inactive”.
As for `CN(C)CCN(Cc1cccs1)c1ccccn1`, the molecule was classed as inactive in experiment [1], in [5], in experiment [7] and in experiment [8]. In addition, the Potency entry in experiment [2], in [3], in experiment [4], in experiment [6], in [9] and in [10] was “inactive” throughout.
`NC(=O)c1cn(Cc2c(F)cccc2F)nn1`: the call in experiment [1], in experiment [5], in [7] and in experiment [8] was inactive. Moreover, the Potency result in experiment [2], in [3], in [4], in experiment [6], in [9] and in [10] was “inactive” throughout.
For `CCCN(CCC)CCc1cccc2c1CC(=O)N2`, the call in experiment [1], in [5], in experiment [7] and in experiment [8] was inactive. Moreover, the Potency entry in experiment [2], in experiment [3], in [4], in experiment [6], in experiment [9] and in experiment [10] was “inactive” in each case.
